Unmarked numbers belong to inactive results. Inconclusive results are not listed. Entries that show only a call come without a potency. The source made the active and inactive calls. Unless noted, calls follow the shape of the dose curve; as a rule, active = well fitted curve in the direction sought with a large enough effect in the repeat runs; inconclusive = weak or mixed curves; inactive = no such curve, though single readings can be large; an effect the other way counts as inactive or inconclusive.
How the values were obtained:
[1] = qHTS assay to identify small molecule antagonists of the estrogen receptor alpha (ER-alpha) signaling pathway using the BG1 cell line in the presence of 0.1 nM 17-beta-estradiol - cell viability counter screen (AID 1259241); also: nearly all actives have a fitted effect of over 40% in size
Outline: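 In this screen, hormone-deprived VM7Luc4E2 cells were seeded at 4,000 per well, dosed with compound and 0.1 nM estradiol final, and incubated 22 hr at 37C and 5% CO2; fluorogenic live-cell protease signal reported viability.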

[2] = qHTS assay to identify small molecule antagonists of the androgen receptor (AR) signaling pathway using the MDA cell line in the presence of 0.5 nM R1881 - cell viability counter screen (AID 1259242); also: nearly all actives have a fitted effect of over 45% in size
Outline: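 R1881 at 0.5 nM final stimulated MDA-kb2 cells during 16 hr compound treatment at 37C. Cytotoxicity read: CellTiter-Fluor fluorescence after 30 min.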

[3] = qHTS assay to identify small molecule HDAC inhibitors (AID 1259364); also: potency is read from the fitted curve at half-maximal effect;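 also: wild-type HCT-116 cells with endogenous class I/II HDAC activity; nearly all actives have a fitted effect of over 45% in size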
Outline: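 Relative class I and II HDAC activity is taken from the luminogenic signal in HCT-116 cells, with compound exposure 2 hr and reagent development 30 min at room temperature.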

[4] = qHTS assay to identify small molecule antagonists of the sonic hedgehog signaling (Shh) pathway - cell viability counter screen (AID 1259367); also: nearly all actives have a fitted effect of over 55% in size
Outline: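 Using CellTiter-Fluor, viability of Gli1-Luc reporter 3T3 cells is read by fluorescence in the wells used for the Shh luciferase assay. Treatment lasts 23 hr with conditioned medium, then reagent 1 hr at 37C.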

[5] = qHTS assay to identify small molecule agonists of the sonic hedgehog signaling (Shh) pathway (AID 1259368; calls by dose curve;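 also: NIH/3T3-derived 3T3Gli1-Luc cells carrying a stable Gli1-driven firefly luciferase reporter; series mostly up to about 92 µM; nearly all actives have a fitted effect of over 15% in size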)
Outline: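 Mouse fibroblast (NIH/3T3) reporter cells with stably integrated Gli1-Luc were treated 24 hr with compound; firefly luciferase luminescence served as the read-out.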

[6] = target: Estrogen receptor beta (Homo sapiens) (UniProt Q92731); experiment: qHTS assay to identify small molecule agonists of the estrogen receptor beta (ER-beta) signaling pathway (AID 1259377; active = well fitted activation curve with a large enough effect in the signal ratio in the repeat runs, not every such curve was filed as active; the % refers to the signal ratio)
Outline: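 Reporter cells (HEK293T, ER-beta-UAS-bla) receive compounds or DMSO after a 6 hr pre-incubation. They then incubate 16 hr at 37C/5% CO2, and fluorescence from LiveBLAzer B/G substrate is measured after 2 hours at room temperature.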

[7] = qHTS assay to identify small molecule agonists of the androgen receptor (AR) signaling pathway in the presence of an antagonist - cell viability counter screen (AID 1259379);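 also: MDA-kb2 human breast cancer cells carrying an MMTV luciferase reporter; series mostly up to about 92 µM; nearly all actives have a fitted effect of over 25% in size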
Outline: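 A CellTiter-Fluor read-out measured viability of MDA-kb2 reporter cells (MMTV promoter with AR and GR response elements). Treatment: nilutamide 3.0uM final with compounds at 15 concentrations, 16 hr, 37C, 0% CO2.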

[8] = qHTS assay to identify small molecule agonists of the estrogen receptor beta (ER-beta) signaling pathway - cell viability counter screen (AID 1259380); also: nearly all actives have a fitted effect of over 30% in size
Outline: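 Cells used were ER-beta-UAS-bla HEK293T in medium with 2% charcoal-stripped FBS. They were treated for 16 hr at 37C. Viability came from CellTiter-Glo luminescence.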

[9] = qHTS assay to identify small molecule antagonists of the estrogen receptor beta (ER-beta) signaling pathway - cell viability counter screen (AID 1259382); also: series mostly up to about 92 µM; nearly all actives have a fitted effect of over 55% in size
Outline: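 Agonist-stimulated (1nM E2) ER-beta-UAS-bla HEK293T cells are incubated with library compounds for 16 hr at 37C. Cell viability is then assessed in the reporter-assay wells by adding CellTiter-Glo and reading luminescence after 30 min.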

[10] = qHTS assay to identify small molecule agonists or antagonists of the thyroid stimulating hormone receptor (TSHR) signaling pathway - wild type cell line counter screen (AID 1259384; calls by dose curve)
Outline: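 Counter screen in untransfected Hek293: compounds (15-point titration, triplicate) plus phosphodiesterase inhibitor Ro20-1724 added after 18 h plating; 30 min RT. Intracellular cAMP via competitive d2/cryptate immunoassay, 1 h incubation.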

[11] = target: Thyrotropin receptor (Homo sapiens) (UniProt P16473); experiment: qHTS assay to identify small molecule antagonists of the thyroid stimulating hormone receptor (TSHR) signaling pathway (AID 1259385; calls by dose curve; also: nearly all actives have a fitted effect of over 20% in size)
Outline: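 Antagonist mode: compound-treated TSHR-expressing HEK293 cells were stimulated with 1.5 ng/mL TSH (final) in presence of Ro20-1724 for 30 min at RT. HTRF cAMP detection after 1 h; each compound tested at 15 concentrations, triplicate.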

[12] = qHTS assay to identify small molecule agonists of the sonic hedgehog signaling (Shh) pathway - cell viability counter screen (AID 1259366); also: nearly all actives have a fitted effect of over 50% in size; also: potency is read from the fitted curve at half-maximal effect
Outline: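 In quantitative high-throughput format, 3T3 Gli1-Luc cells were exposed to compounds for 24hr and multiplexed for viability using CellTiter-Fluor, incubated 1hr at 37C before the fluorescence read.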

[13] = qHTS assay to identify small molecule antagonists of the sonic hedgehog signaling (Shh) pathway (AID 1259369; calls by dose curve; also: nearly all actives have a fitted effect of over 45% in size)
Outline: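 Conditioned medium drives Shh signalling in 3T3Gli1-Luc cells; compounds in DMSO co-applied, 24hr at 37 C, then luciferase luminescence.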

[14] = qHTS assay to identify small molecule HDAC inhibitors - cell viability counter screen (AID 1259365); also: series mostly up to about 92 µM; nearly all actives have a fitted effect of over 50% in size
Outline: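 Measured quantity is CellTiter-Glo luminescence from wild-type HCT-116 cells after compound incubation of 2hr at 37C, 5% CO2; reagent developed 30min at room temperature.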

[15] = target: Estrogen receptor beta (Homo sapiens) (UniProt Q92731); experiment: qHTS assay to identify small molecule antagonists of the estrogen receptor beta (ER-beta) signaling pathway (AID 1259378; active = well fitted inhibition curve with a large enough effect in the signal ratio in the repeat runs, not every such curve was filed as active; the % refers to the signal ratio; also: potency is read from the fitted curve at half-maximal effect)
Outline: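 Antagonist mode: compounds added to beta-lactamase reporter HEK293T ER-beta-UAS cells stimulated with E2 (1nM final), 16 hr at 37C. LiveBLAzer B/G FRET substrate, 2 hours room temperature, fluorescence read-out.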

[16] = target: Estrogen receptor (Homo sapiens) (UniProt P03372); experiment: qHTS assay to identify small molecule agonists of the estrogen receptor alpha (ER-alpha) signaling pathway in the presence of an antagonist (AID 1259383; calls by dose curve; also: nearly all actives have a fitted effect of over 15% in size; also: potency is read from the fitted curve at half-maximal effect; as to activation: top concentration of the series differs between compounds)
Outline: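 Using VM7Luc4E2 cells seeded 24hr before treatment, antagonist ICI-182,780 (10.0nM final) was added, followed by compounds at 15 concentrations. Plates incubated 22hr; ONE-Glo luminescence quantified reporter activity.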

Estrogen receptor beta (Homo sapiens), sequence (Q92731 whole entry, looked up): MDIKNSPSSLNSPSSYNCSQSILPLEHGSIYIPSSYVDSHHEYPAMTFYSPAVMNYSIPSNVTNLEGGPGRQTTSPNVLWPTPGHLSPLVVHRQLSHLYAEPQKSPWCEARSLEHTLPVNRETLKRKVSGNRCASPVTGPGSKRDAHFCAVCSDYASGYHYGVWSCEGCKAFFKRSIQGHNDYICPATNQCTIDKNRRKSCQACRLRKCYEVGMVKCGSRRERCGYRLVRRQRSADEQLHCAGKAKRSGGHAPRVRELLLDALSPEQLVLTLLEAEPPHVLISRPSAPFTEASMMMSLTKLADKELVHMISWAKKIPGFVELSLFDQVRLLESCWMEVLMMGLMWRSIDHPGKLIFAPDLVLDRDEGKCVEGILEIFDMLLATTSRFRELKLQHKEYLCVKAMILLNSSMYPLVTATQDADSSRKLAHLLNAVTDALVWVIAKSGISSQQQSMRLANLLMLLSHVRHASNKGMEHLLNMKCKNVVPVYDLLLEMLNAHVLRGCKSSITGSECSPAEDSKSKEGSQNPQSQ
Estrogen receptor (Homo sapiens), sequence (P03372 whole entry, looked up): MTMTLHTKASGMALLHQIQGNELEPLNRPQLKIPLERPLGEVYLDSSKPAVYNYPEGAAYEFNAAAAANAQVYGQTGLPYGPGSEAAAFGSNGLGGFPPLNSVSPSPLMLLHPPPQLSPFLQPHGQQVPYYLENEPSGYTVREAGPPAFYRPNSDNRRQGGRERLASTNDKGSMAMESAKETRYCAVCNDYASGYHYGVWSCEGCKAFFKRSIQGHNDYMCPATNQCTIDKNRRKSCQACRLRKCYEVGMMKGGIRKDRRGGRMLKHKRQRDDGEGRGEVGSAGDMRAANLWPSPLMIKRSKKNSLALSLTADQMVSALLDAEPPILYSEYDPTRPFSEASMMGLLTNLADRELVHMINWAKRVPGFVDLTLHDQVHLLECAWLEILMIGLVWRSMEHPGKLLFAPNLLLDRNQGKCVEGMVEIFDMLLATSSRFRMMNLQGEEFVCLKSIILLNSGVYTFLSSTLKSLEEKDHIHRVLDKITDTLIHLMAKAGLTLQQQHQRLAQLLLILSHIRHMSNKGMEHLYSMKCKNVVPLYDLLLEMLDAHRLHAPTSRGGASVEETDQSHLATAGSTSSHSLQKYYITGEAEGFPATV
Thyrotropin receptor (Homo sapiens), sequence (P16473 whole entry, looked up): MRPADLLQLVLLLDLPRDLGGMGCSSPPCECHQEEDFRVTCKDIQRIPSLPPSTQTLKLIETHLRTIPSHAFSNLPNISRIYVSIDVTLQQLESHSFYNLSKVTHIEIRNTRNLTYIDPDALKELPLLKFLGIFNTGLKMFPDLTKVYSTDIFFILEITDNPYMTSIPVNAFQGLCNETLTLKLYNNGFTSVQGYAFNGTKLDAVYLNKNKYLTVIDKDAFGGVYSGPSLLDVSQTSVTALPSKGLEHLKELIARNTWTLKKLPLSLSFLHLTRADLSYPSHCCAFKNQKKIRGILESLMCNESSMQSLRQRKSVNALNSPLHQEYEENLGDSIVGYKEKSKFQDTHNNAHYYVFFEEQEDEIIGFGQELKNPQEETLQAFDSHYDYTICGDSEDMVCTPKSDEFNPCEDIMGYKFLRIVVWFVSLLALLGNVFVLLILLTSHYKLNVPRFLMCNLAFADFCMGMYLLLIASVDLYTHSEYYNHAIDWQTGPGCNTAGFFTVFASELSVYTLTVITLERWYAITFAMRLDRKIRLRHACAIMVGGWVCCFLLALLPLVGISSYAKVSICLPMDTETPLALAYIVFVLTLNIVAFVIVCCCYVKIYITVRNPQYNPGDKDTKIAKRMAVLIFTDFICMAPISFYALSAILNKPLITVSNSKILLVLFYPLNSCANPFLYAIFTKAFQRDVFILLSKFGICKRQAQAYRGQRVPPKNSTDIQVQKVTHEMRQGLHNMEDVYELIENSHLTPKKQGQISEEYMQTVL

| Structure (SMILES) | Potency [1] | Potency [2] | Potency [3] | Potency [4] | Potency [5] | Potency [6] | Potency [7] | Potency [8] | Potency [9] | Potency [10] | Potency [11] | Potency [12] | Potency [13] | Potency [14] | Potency [15] | Potency [16] |
| --- | --- | --- | --- | --- | --- | --- | --- | --- | --- | --- | --- | --- | --- | --- | --- | --- |
| CCc1cccc(C)c1N(C(=O)CCl)[C@@H](C)COC | inactive | inactive | inactive | inactive | inactive | inactive | inactive | inactive | inactive | inactive | inactive | – | – | – | – | – |
| C1=CCC=C1 | inactive | inactive | inactive | inactive | inactive | – | inactive | inactive | inactive | – | – | inactive | inactive | – | – | – |
| Oc1cccc(Cl)c1Cl | inactive | inactive | inactive | inactive | inactive | – | inactive | – | – | inactive | inactive | – | inactive | inactive | inactive | inactive |
| CN | inactive | inactive | – | inactive | inactive | – | inactive | inactive | inactive | inactive | inactive | inactive | inactive | inactive | inactive | – |
| C#CC1(O)CCCCC1 | inactive | inactive | – | inactive | inactive | inactive | inactive | inactive | inactive | inactive | inactive | – | inactive | inactive | inactive | – |
| CC(=O)[O-].CC(=O)[O-].O.O.O.[Pb+2] | inactive | inactive | – | inactive | inactive | – | inactive | inactive | inactive | – | – | – | inactive | inactive | – | – |
| Cc1cc(C2CC2)nc(Nc2ccccc2)n1 | inactive | inactive | 24.3 µM (active) | – | inactive | – | inactive | – | inactive | inactive | inactive | 48.6 µM (active) | inactive | inactive | inactive | inactive |
| Clc1ccc(C(Cl)(Cl)Cl)cc1Cl | inactive | inactive | 15 µM (active) | inactive | inactive | inactive | – | inactive | inactive | – | – | inactive | inactive | – | inactive | – |
| c1ccc(Nc2ccc(Nc3ccccc3)cc2)cc1 | inactive | inactive | inactive | inactive | – | inactive | inactive | – | inactive | inactive | inactive | – | – | inactive | 0.136 µM (active) | 54.3 µM (active) |
| CCCCn1cc[n+](C)c1 (tested in a mixture with another compound) | inactive | inactive | inactive | inactive | inactive | – | inactive | inactive | inactive | – | – | – | inactive | inactive | – | – |
